# Test results taken from ChEMBL document CHEMBL4513135, “CO-ADD screening of IQOG CSIS (Spain) compounds”.
# Measured potencies and affinities stand elsewhere.
# Test system: Staphylococcus aureus
# Details: Concentration 32 ug.mL-1; ASSAY_TEST Inhibition of Bacterial Growth; detection method Absorption (OD600); MEDIA CAMHB; plate type 384well; NBS; CORNING #3640; time 18 hr
row,Structure (SMILES),Inhibition
1,Cc1ccccc1C=C(C#N)C#N,3.49%
2,N#CCC(=O)c1ccccc1,30.68%
3,NNC(=O)c1cn(Cc2ccccc2)c2ccccc12,1.65%
4,N#CC(C#N)=Cc1ccc(Cl)cc1,7.12%
5,C#CCN(C)Cc1cc2cc(OCc3ccc(OC(=O)N(C)C)c4ncccc34)ccc2n1C,7.52%
6,OCC(Cc1cnc[nH]1)NCc1ccccc1 (stereo unspecified),6.92%
7,C#CCN1CCc2nc3nc(OC)c(C#N)cc3c(N)c2C1,26.45%
8,Cl.ClCCN1CCCC1,22.74%
9,CCOC(=O)C1=C(OC)OC(=O)CC1c1ccccc1 (stereo unspecified),39.56%
10,COc1ccc(C=C(C#N)C#N)cc1OC,14.77%
11,Cl.ClCCN1CCCCC1,28.78%
12,CCOC(=O)c1cc2cc(OC(=O)NC3CCN(Cc4ccccc4)CC3)ccc2[nH]1,20.68%
13,NNCCCc1c[nH]c2ccccc12.O=C(O)/C=C/C(=O)O,18.22%
14,CCOC(=O)c1cn(Cc2ccccc2)c2ccccc12,3.83%
15,N#Cc1cc(C#N)c(N2C3CCC2CC3)nc1N,-1.36%
16,CCOc1nc2nc(C)c(C(=O)O)cc2c(-c2ccccc2)c1C#N,17.86%
17,C#CCN1CCc2nc3ncccc3c(N)c2C1.Cl,20.08%
18,COc1cc(C2C(C#N)=C(N)Oc3c2ccc2ccccc32)cc(OC)c1OC (stereo unspecified),6.42%
19,O=C(N1[C@H]2CC[C@@H]1C(c1nnn[nH]1)C2)C(F)(F)F (stereo partly specified),26.59%

row,Structure (SMILES),Inhibition
1,Cc1ccc(S(=O)(=O)N2[C@H]3CC[C@@H]2CC3)cc1,28.46%
2,Cc1ccc(C=C(C#N)C#N)cc1,8.41%
3,CN1CC=C(c2cccn2C)CC1,10.32%
4,O=C(CBr)NCc1ccccc1,46.96%
5,[N-]=[N+]=NCC(=O)c1ccc(Br)cc1,26.38%
6,CCOC(=O)C1=C(C)OC(=O)CC1c1ccccc1 (stereo unspecified),23.21%
7,Cc1nc(N)c(C#N)cc1C(=O)O,4.41%
8,CN1CC=C(c2cccn2C)CC1.Cl,10.31%
9,CN(C)C(=O)Oc1ccc(CCl)c2cccnc12,22.39%
10,CCOC(=O)C1=C(C)NC(=O)CC1c1ccccc1 (stereo unspecified),39.69%
11,C#CCN(C)Cc1cc2cc(OCCCC3CCN(Cc4ccc(OC(=O)N(C)C)c5ncccc45)CC3)ccc2n1C,11.25%
12,NNC(=O)c1cccnc1 [NICOTINIC ACID HYDRAZIDE],11.6%
13,CNCc1cn(C)c2ccc(OC)cc12.Cl,14.24%
14,COc1ccc2c(c1)cc(C[N+](C)(C)C)n2C.[I-],13.5%
15,Nc1c2c(nc3c1C(c1ccccc1)CC(=O)N3)CCCC2 (stereo unspecified),28.94%
16,C#CCN(C)Cc1cc2cc(OC(=O)N(C)C)ccc2n1C,-2.15%
17,Nc1c2c(nc3ccccc13)CCN(Cc1ccccc1)C2,9.97%
18,CC1CC(=O)Nc2nc3c(c(N)c21)CCCC3 (stereo unspecified),27.94%
19,C#CCN1CCc2nc3nc(Cl)c(C#N)cc3c(N)c2C1,26.25%

# Test system: Escherichia coli
# Details: Concentration 32 ug.mL-1; ASSAY_TEST Inhibition of Bacterial Growth; detection method Absorption (OD600); MEDIA CAMHB; plate type 384well; NBS; CORNING #3640; time 18 hr
row,Structure (SMILES),Inhibition
1,Cc1ccccc1C=C(C#N)C#N,0.38%
2,N#CCC(=O)c1ccccc1,18.52%
3,NNC(=O)c1cn(Cc2ccccc2)c2ccccc12,1.53%
4,N#CC(C#N)=Cc1ccc(Cl)cc1,5.89%
5,C#CCN(C)Cc1cc2cc(OCc3ccc(OC(=O)N(C)C)c4ncccc34)ccc2n1C,-14.26%
6,OCC(Cc1cnc[nH]1)NCc1ccccc1 (stereo unspecified),2.95%
7,C#CCN1CCc2nc3nc(OC)c(C#N)cc3c(N)c2C1,-2.8%
8,Cl.ClCCN1CCCC1,7.3%
9,CCOC(=O)C1=C(OC)OC(=O)CC1c1ccccc1 (stereo unspecified),-6.33%
10,COc1ccc(C=C(C#N)C#N)cc1OC,13.47%
11,Cl.ClCCN1CCCCC1,20.05%
12,CCOC(=O)c1cc2cc(OC(=O)NC3CCN(Cc4ccccc4)CC3)ccc2[nH]1,-6.09%
13,NNCCCc1c[nH]c2ccccc12.O=C(O)/C=C/C(=O)O,27.72%
14,CCOC(=O)c1cn(Cc2ccccc2)c2ccccc12,-2.16%
15,N#Cc1cc(C#N)c(N2C3CCC2CC3)nc1N,10.18%
16,CCOc1nc2nc(C)c(C(=O)O)cc2c(-c2ccccc2)c1C#N,-10.47%
17,C#CCN1CCc2nc3ncccc3c(N)c2C1.Cl,-15.24%
18,COc1cc(C2C(C#N)=C(N)Oc3c2ccc2ccccc32)cc(OC)c1OC (stereo unspecified),8.07%
19,O=C(N1[C@H]2CC[C@@H]1C(c1nnn[nH]1)C2)C(F)(F)F (stereo partly specified),-6.69%

row,Structure (SMILES),Inhibition
1,Cc1ccc(S(=O)(=O)N2[C@H]3CC[C@@H]2CC3)cc1,-2.06%
2,Cc1ccc(C=C(C#N)C#N)cc1,8.38%
3,CN1CC=C(c2cccn2C)CC1,19%
4,O=C(CBr)NCc1ccccc1,14.62%
5,[N-]=[N+]=NCC(=O)c1ccc(Br)cc1,9.41%
6,CCOC(=O)C1=C(C)OC(=O)CC1c1ccccc1 (stereo unspecified),-9.36%
7,Cc1nc(N)c(C#N)cc1C(=O)O,-9.15%
8,CN1CC=C(c2cccn2C)CC1.Cl,19.65%
9,CN(C)C(=O)Oc1ccc(CCl)c2cccnc12,-10.05%
10,CCOC(=O)C1=C(C)NC(=O)CC1c1ccccc1 (stereo unspecified),-3.27%
11,C#CCN(C)Cc1cc2cc(OCCCC3CCN(Cc4ccc(OC(=O)N(C)C)c5ncccc45)CC3)ccc2n1C,-10.82%
12,NNC(=O)c1cccnc1 [NICOTINIC ACID HYDRAZIDE],15.76%
13,CNCc1cn(C)c2ccc(OC)cc12.Cl,17.26%
14,COc1ccc2c(c1)cc(C[N+](C)(C)C)n2C.[I-],12.23%
15,Nc1c2c(nc3c1C(c1ccccc1)CC(=O)N3)CCCC2 (stereo unspecified),0.15%
16,C#CCN(C)Cc1cc2cc(OC(=O)N(C)C)ccc2n1C,-5.14%
17,Nc1c2c(nc3ccccc13)CCN(Cc1ccccc1)C2,1.56%
18,CC1CC(=O)Nc2nc3c(c(N)c21)CCCC3 (stereo unspecified),-10.32%
19,C#CCN1CCc2nc3nc(Cl)c(C#N)cc3c(N)c2C1,-10.74%
